# Results reported in the supplement of paper PMC8728848.
# The sample as a whole holds a higher share of the strongest signals than the screen did.
# B1: Gal 7 (Homo sapiens) (protein)
# chain: MSNVPHKSSLPEGIRPGTVLRIRGLVPPNASRFHVNLLCGEEGGSDAALHFNPRLDTSEVVFNSKEGGSWGREERGPGVPFGRGQPFEVLIIASDDGFKAVVGDAQYHHFRHRLPLARVRLVEVGGDVQLDSVRIF
# What was measured:
# Assay in all cases: glycan array binding signal (z-score within array); higher = stronger binding
# Conditions in all cases: glycan notation: IUPAC condensed, linker removed
# [1] = molecular target: Gal(b1-4)GlcNAc(b1-3)Gal(b1-4)GlcNAc(b1-3)Gal(b1-4)GlcNAc(b1-3)Gal(b1-4)GlcNAc(b1-2)[Gal(b1-4)GlcNAc(b1-3)Gal(b1-4)GlcNAc(b1-3)Gal(b1-4)GlcNAc(b1-3)Gal(b1-4)GlcNAc(b1-6)]Man(a1-6)[Gal(b1-4)GlcNAc(b1-3)Gal(b1-4)GlcNAc(b1-3)Gal(b1-4)GlcNAc(b1-3)Gal(b1-4)GlcNAc(b1-2)Man(a1-3)]Man(b1-4)GlcNAc(b1-4)[Fuc(a1-6)]GlcNAc
# Summary of the method: (§1)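 Columns mapping to the same glycan were averaged after glycan names were converted to IUPAC-condensed notation. The data come from 3228 arrays in the Consortium for Functional Glycomics database, limited to those with an available protein sequence. Binding is reported as a within-array Z-score averaged across arrays of one protein sequence and across linkers.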
# [2] = molecular target: Gal(b1-4)GlcNAc(b1-3)Gal(b1-4)GlcNAc(b1-3)Gal(b1-4)GlcNAc(b1-3)Gal(b1-4)GlcNAc(b1-3)Gal(b1-4)GlcNAc(b1-2)Man(a1-3)[Gal(b1-4)GlcNAc(b1-3)Gal(b1-4)GlcNAc(b1-3)Gal(b1-4)GlcNAc(b1-3)Gal(b1-4)GlcNAc(b1-3)Gal(b1-4)GlcNAc(b1-2)Man(a1-6)]Man(b1-4)GlcNAc(b1-4)GlcNAc
# Summary of the method: as §1
# [3] = molecular target: Gal(b1-4)GlcNAc(b1-3)Gal(b1-4)GlcNAc(b1-3)Gal(b1-4)GlcNAc(b1-3)Gal(b1-4)GlcNAc(b1-3)Gal(b1-4)GlcNAc(b1-2)Man(a1-3)[Gal(b1-4)GlcNAc(b1-3)Gal(b1-4)GlcNAc(b1-3)Gal(b1-4)GlcNAc(b1-3)Gal(b1-4)GlcNAc(b1-3)Gal(b1-4)GlcNAc(b1-2)Man(a1-6)]Man(b1-4)GlcNAc(b1-4)[Fuc(a1-6)]GlcNAc
# Summary of the method: as §1
# [4] = molecular target: Gal(b1-4)GlcNAc(b1-3)Gal(b1-4)GlcNAc(b1-3)Gal(b1-4)GlcNAc(b1-3)Gal(b1-4)GlcNAc(b1-3)Gal(b1-4)GlcNAc(b1-2)[Gal(b1-4)GlcNAc(b1-3)Gal(b1-4)GlcNAc(b1-3)Gal(b1-4)GlcNAc(b1-3)Gal(b1-4)GlcNAc(b1-3)Gal(b1-4)GlcNAc(b1-6)]Man(a1-6)[Gal(b1-4)GlcNAc(b1-3)Gal(b1-4)GlcNAc(b1-3)Gal(b1-4)GlcNAc(b1-3)Gal(b1-4)GlcNAc(b1-3)Gal(b1-4)GlcNAc(b1-2)Man(a1-3)]Man(b1-4)GlcNAc(b1-4)[Fuc(a1-6)]GlcNAc
# Summary of the method: as §1
# [5] = molecular target: Gal(b1-4)GlcNAc(b1-3)Gal(b1-4)GlcNAc(b1-3)GalNAc
# Summary of the method: as §1
# Gal3S(b1-3)GalNAc = molecular target: Gal3S(b1-3)GalNAc
# Summary of the method: as §1
# Gal3S(b1-4)Glc6S = molecular target: Gal3S(b1-4)Glc6S
# Summary of the method: as §1
# [6] = molecular target: Gal3S(b1-4)[Fuc(a1-3)]GlcNAc
# Summary of the method: as §1
# Gal6S(b1-3)GlcNAc = molecular target: Gal6S(b1-3)GlcNAc
# Summary of the method: as §1
# [7] = molecular target: GalNAc(b1-3)Gal(a1-6)Gal(b1-4)Glc
# Summary of the method: as §1
# GlcA(b1-6)Gal = molecular target: GlcA(b1-6)Gal
# Summary of the method: as §1
# [8] = molecular target: GlcNAc(b1-2)Man(a1-3)[GlcNAc(b1-2)Man(a1-6)]Man(b1-4)GlcNAc(b1-4)GlcNAc
# Summary of the method: as §1
# [9] = molecular target: GlcNAc(b1-2)[GlcNAc(b1-4)]Man(a1-3)[GlcNAc(b1-4)][GlcNAc(b1-2)Man(a1-6)]Man(b1-4)GlcNAc(b1-4)GlcNAc
# Summary of the method: as §1
# [10] = molecular target: GlcNAc(b1-2)[GlcNAc(b1-4)]Man(a1-3)[GlcNAc(b1-4)][GlcNAc(b1-2)[GlcNAc(b1-6)]Man(a1-6)]Man(b1-4)GlcNAc(b1-4)GlcNAc
# Summary of the method: as §1
# [11] = molecular target: GlcNAc(b1-2)[GlcNAc(b1-6)]Man(a1-6)[GlcNAc(b1-2)Man(a1-3)]Man(b1-4)GlcNAc(b1-4)GlcNAc
# Summary of the method: as §1
# [12] = molecular target: GlcNAc(b1-3)Gal(b1-4)GlcNAc(b1-3)Gal(b1-4)GlcNAc(b1-3)Gal(b1-4)GlcNAc(b1-2)[GlcNAc(b1-3)Gal(b1-4)GlcNAc(b1-3)Gal(b1-4)GlcNAc(b1-3)Gal(b1-4)GlcNAc(b1-6)]Man(a1-6)[GlcNAc(b1-3)Gal(b1-4)GlcNAc(b1-3)Gal(b1-4)GlcNAc(b1-3)Gal(b1-4)GlcNAc(b1-2)Man(a1-3)]Man(b1-4)GlcNAc(b1-4)[Fuc(a1-6)]GlcNAc
# Summary of the method: as §1
# [13] = molecular target: GlcNAc(b1-3)Gal(b1-4)GlcNAc(b1-3)Gal(b1-4)GlcNAc(b1-3)Gal(b1-4)GlcNAc(b1-3)Gal(b1-4)GlcNAc(b1-2)Man(a1-3)[GlcNAc(b1-3)Gal(b1-4)GlcNAc(b1-3)Gal(b1-4)GlcNAc(b1-3)Gal(b1-4)GlcNAc(b1-3)Gal(b1-4)GlcNAc(b1-2)Man(a1-6)]Man(b1-4)GlcNAc(b1-4)[Fuc(a1-6)]GlcNAc
# Summary of the method: as §1
# [14] = molecular target: GlcNAc(b1-3)Gal(b1-4)GlcNAc(b1-3)Gal(b1-4)GlcNAc(b1-3)Gal(b1-4)GlcNAc(b1-3)Gal(b1-4)GlcNAc(b1-2)[GlcNAc(b1-3)Gal(b1-4)GlcNAc(b1-3)Gal(b1-4)GlcNAc(b1-3)Gal(b1-4)GlcNAc(b1-3)Gal(b1-4)GlcNAc(b1-6)]Man(a1-6)[GlcNAc(b1-3)Gal(b1-4)GlcNAc(b1-3)Gal(b1-4)GlcNAc(b1-3)Gal(b1-4)GlcNAc(b1-3)Gal(b1-4)GlcNAc(b1-2)Man(a1-3)]Man(b1-4)GlcNAc(b1-4)[Fuc(a1-6)]GlcNAc
# Summary of the method: as §1
# [15] = molecular target: GlcNAc(b1-3)[GlcNAc(b1-6)]GlcNAc
# Summary of the method: as §1
# [16] = molecular target: Man(a1-2)Man(a1-2)Man(a1-3)[Man(a1-2)Man(a1-6)[Man(a1-3)]Man(a1-6)]Man(b1-4)GlcNAc(b1-4)GlcNAc
# Summary of the method: as §1
# [17] = molecular target: Man(a1-2)Man(a1-6)[Man(a1-3)]Man(a1-6)[Man(a1-2)Man(a1-2)Man(a1-3)]Man(b1-4)GlcNAc(b1-4)GlcNAc
# Summary of the method: as §1
# [18] = molecular target: Man(a1-3)[Man(a1-6)]Man(a1-6)[Man(a1-2)Man(a1-3)]Man(b1-4)GlcNAc(b1-4)GlcNAc
# Summary of the method: as §1
# [19] = molecular target: Neu5Ac(a2-3)Gal(b1-3)[Fuc(a1-4)]GlcNAc(b1-3)Gal(b1-4)[Fuc(a1-3)]GlcNAc
# Summary of the method: as §1
# [20] = molecular target: Neu5Ac(a2-3)Gal(b1-4)GlcNAc(b1-2)Man(a1-3)[GlcNAc(b1-2)Man(b1-4)GlcNAc(b1-2)Man(a1-6)]Man(b1-4)GlcNAc(b1-4)GlcNAc
# Summary of the method: as §1
# [21] = molecular target: Neu5Ac(a2-3)Gal(b1-4)GlcNAc(b1-3)Gal(b1-4)GlcNAc(b1-3)GalNAc
# Summary of the method: as §1
# [22] = molecular target: Neu5Ac(a2-3)Gal(b1-4)[Fuc(a1-3)]GlcNAc
# Summary of the method: as §1
# [23] = molecular target: Neu5Ac(a2-3)[GalNAc(b1-4)]Gal(b1-4)GlcNAc
# Summary of the method: as §1
# [24] = molecular target: Neu5Ac(a2-6)Gal(b1-4)GlcNAc(b1-2)[Neu5Ac(a2-6)Gal(b1-4)GlcNAc(b1-6)]Man(a1-6)[Neu5Ac(a2-6)Gal(b1-4)GlcNAc(b1-2)Man(a1-3)][GlcNAc(b1-4)]Man(b1-4)GlcNAc(b1-4)GlcNAc
# Summary of the method: as §1
# [25] = molecular target: Neu5Ac(a2-8)Neu5Ac(a2-8)Neu5Ac(a2-3)Gal(b1-4)Glc
# Summary of the method: as §1
binder,measurement,setting,value
B1,glycan array binding signal (z-score),[1],5.2
same,glycan array binding signal (z-score),[2],4.95
same,glycan array binding signal (z-score),[3],4.93
same,glycan array binding signal (z-score),[4],5.14
same,glycan array binding signal (z-score),[5],-0.127
same,glycan array binding signal (z-score),Gal3S(b1-3)GalNAc,0.538
same,glycan array binding signal (z-score),Gal3S(b1-4)Glc6S,2.04
same,glycan array binding signal (z-score),[6],-0.312
same,glycan array binding signal (z-score),Gal6S(b1-3)GlcNAc,-0.324
same,glycan array binding signal (z-score),[7],-0.319
same,glycan array binding signal (z-score),GlcA(b1-6)Gal,-0.332
same,glycan array binding signal (z-score),[8],-0.324
same,glycan array binding signal (z-score),[9],-0.311
same,glycan array binding signal (z-score),[10],-0.33
same,glycan array binding signal (z-score),[11],-0.2
same,glycan array binding signal (z-score),[12],5.04
same,glycan array binding signal (z-score),[13],4.94
same,glycan array binding signal (z-score),[14],5.06
same,glycan array binding signal (z-score),[15],-0.33
same,glycan array binding signal (z-score),[16],-0.333
same,glycan array binding signal (z-score),[17],-0.185
same,glycan array binding signal (z-score),[18],-0.158
same,glycan array binding signal (z-score),[19],-0.197
same,glycan array binding signal (z-score),[20],-0.355
same,glycan array binding signal (z-score),[21],-0.259
same,glycan array binding signal (z-score),[22],-0.305
same,glycan array binding signal (z-score),[23],-0.248
same,glycan array binding signal (z-score),[24],-0.274
same,glycan array binding signal (z-score),[25],-0.015
